Data published in publication PMC7862700, “An all-to-all approach to the identification of sequence-specific readers for epigenetic DNA modifications on cytosine”.

What was measured:
Assay in all cases: DAPPL (digital affinity profiling via proximity ligation, sequencing); 10 mM Tris-HCl pH 7.5, 50 mM NaCl, 1 mM DTT, 4% glycerol, room temperature, 30 min; GST-TFs on glutathione beads, 16-mer random dsDNA library, 0.1% formaldehyde crosslink after washing; high values mean tight binding
FLI1 = biological target: T1, FLI1 (Homo sapiens, UniProt Q01543 1-452); settings: protein: recombinant; tags: N-terminal GST; dsDNA, one strand shown
T1 sequence: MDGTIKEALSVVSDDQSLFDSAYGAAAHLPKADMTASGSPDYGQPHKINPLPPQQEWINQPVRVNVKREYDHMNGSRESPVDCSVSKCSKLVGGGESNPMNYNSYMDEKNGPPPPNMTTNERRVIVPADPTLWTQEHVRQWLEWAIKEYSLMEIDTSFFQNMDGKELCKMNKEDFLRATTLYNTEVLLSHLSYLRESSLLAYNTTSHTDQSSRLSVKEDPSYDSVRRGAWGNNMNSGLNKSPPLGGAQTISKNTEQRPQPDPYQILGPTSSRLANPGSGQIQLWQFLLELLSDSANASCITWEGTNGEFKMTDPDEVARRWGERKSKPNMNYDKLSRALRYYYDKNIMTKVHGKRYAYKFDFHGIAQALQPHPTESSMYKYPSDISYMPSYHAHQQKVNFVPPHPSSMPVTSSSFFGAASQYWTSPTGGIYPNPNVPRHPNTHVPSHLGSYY
How it was run: (§1)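 Binding signal is defined as a hexamer's read frequency for one factor over its frequency for the tag-only sample. To obtain reads, GST-fused human transcription factors were expressed in yeast, captured on glutathione beads, barcoded with DNA and pooled with that sample. Pools met 200 nmole of a 16-mer random double-stranded DNA library in Tris/NaCl/DTT/glycerol buffer for 30 min at room temperature before washing, 0.1% formaldehyde crosslinking, proximity ligation (BsaI/T4 ligase, 1 h, 37 °C), PCR and Illumina NextSeq500 sequencing.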

ELK1 = biological target: T2, ELK1 (Homo sapiens, UniProt P19419 1-428); settings: protein: recombinant; tags: N-terminal GST; dsDNA, one strand shown
T2 sequence: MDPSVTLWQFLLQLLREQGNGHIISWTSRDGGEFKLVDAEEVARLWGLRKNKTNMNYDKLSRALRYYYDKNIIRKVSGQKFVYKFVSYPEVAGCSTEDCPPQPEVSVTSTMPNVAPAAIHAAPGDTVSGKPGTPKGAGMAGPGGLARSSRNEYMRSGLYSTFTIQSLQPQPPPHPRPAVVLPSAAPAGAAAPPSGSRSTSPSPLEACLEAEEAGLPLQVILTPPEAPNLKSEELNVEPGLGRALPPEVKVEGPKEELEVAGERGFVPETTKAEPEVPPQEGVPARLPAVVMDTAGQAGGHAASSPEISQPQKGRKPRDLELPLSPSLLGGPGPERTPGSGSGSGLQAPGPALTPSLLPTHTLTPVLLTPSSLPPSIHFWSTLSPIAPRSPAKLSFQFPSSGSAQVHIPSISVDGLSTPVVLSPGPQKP
How it was run: as §1

GABPA = biological target: T3, GABPA (Homo sapiens, UniProt Q06546 1-454); settings: protein: recombinant; tags: N-terminal GST; dsDNA, one strand shown
T3 sequence: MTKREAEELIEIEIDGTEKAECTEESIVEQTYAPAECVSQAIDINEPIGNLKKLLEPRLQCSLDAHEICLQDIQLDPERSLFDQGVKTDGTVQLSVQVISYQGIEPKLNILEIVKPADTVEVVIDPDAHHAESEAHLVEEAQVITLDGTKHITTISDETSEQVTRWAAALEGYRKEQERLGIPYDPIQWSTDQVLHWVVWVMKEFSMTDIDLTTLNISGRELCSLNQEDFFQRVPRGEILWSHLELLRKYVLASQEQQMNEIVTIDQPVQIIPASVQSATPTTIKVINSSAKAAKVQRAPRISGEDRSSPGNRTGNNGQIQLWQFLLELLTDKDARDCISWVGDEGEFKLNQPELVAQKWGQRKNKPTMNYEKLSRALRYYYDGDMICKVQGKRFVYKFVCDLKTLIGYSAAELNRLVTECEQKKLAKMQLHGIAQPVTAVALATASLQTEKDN
How it was run: as §1

ERG = biological target: T4, ERG (Homo sapiens, UniProt P11308 1-479); settings: protein: recombinant; tags: N-terminal GST; dsDNA, one strand shown
T4 sequence: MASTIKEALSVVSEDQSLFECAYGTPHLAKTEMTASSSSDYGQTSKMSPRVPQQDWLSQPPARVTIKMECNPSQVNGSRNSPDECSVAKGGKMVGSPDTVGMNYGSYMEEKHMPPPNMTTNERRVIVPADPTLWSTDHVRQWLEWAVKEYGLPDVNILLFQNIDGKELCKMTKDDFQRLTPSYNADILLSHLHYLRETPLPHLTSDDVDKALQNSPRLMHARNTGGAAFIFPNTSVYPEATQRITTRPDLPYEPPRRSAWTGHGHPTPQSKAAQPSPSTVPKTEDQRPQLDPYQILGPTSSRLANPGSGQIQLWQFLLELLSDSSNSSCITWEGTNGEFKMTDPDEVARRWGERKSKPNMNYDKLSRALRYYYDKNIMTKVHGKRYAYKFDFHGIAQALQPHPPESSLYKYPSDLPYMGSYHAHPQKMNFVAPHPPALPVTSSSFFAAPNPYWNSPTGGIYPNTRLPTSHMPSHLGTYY
How it was run: as §1

ELF1 = ELF1 (Homo sapiens, UniProt P32519 1-619); settings: protein: recombinant; tags: N-terminal GST; dsDNA, one strand shown
ELF1, sequence (P32519 whole entry): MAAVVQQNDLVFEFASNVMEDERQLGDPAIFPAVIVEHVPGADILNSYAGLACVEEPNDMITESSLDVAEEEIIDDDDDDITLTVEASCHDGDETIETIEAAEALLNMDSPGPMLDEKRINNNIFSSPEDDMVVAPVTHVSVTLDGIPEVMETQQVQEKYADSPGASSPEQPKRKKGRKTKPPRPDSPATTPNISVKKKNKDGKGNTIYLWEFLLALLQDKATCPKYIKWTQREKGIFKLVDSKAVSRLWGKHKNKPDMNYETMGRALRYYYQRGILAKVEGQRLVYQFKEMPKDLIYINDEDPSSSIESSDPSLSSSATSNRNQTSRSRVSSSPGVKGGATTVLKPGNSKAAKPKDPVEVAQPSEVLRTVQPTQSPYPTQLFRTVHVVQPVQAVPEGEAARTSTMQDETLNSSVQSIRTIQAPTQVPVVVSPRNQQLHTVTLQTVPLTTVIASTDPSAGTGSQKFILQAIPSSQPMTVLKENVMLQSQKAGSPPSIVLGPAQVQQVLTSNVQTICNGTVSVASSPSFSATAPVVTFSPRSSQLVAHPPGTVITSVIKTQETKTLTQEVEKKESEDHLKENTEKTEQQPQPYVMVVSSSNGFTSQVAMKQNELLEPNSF
How it was run: as §1

EHF = biological target: T5, EHF (Homo sapiens, UniProt Q9NZC4 1-300); settings: protein: recombinant; tags: N-terminal GST; dsDNA, one strand shown
T5 sequence: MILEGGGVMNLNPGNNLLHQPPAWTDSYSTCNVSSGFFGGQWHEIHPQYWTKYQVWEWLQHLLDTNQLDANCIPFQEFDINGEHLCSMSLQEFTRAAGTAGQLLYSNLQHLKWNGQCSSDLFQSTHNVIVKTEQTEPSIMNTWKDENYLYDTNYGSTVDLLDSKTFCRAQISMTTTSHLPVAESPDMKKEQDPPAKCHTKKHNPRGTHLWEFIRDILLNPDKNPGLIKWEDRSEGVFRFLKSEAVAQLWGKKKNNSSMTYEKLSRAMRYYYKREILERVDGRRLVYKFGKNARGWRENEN
How it was run: as §1

SPI1 = SPI1 (Homo sapiens, UniProt P17947 1-270); settings: protein: recombinant; tags: N-terminal GST; dsDNA, one strand shown
How it was run: as §1

SPIB = SPIB (Homo sapiens, UniProt Q01892 1-262); settings: protein: recombinant; tags: N-terminal GST; dsDNA, one strand shown
SPIB, sequence (Q01892 whole entry): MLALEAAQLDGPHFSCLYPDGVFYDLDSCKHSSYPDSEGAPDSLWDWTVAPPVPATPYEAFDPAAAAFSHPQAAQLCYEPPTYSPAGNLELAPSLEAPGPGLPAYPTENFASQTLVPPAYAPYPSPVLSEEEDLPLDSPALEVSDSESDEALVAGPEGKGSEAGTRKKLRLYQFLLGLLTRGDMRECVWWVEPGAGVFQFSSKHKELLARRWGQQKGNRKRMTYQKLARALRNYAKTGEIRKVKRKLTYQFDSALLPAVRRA
How it was run: as §1

ELK3 = biological target: T6, ELK3 (Homo sapiens, UniProt P41970 1-407); settings: protein: recombinant; tags: N-terminal GST; dsDNA, one strand shown
T6 sequence: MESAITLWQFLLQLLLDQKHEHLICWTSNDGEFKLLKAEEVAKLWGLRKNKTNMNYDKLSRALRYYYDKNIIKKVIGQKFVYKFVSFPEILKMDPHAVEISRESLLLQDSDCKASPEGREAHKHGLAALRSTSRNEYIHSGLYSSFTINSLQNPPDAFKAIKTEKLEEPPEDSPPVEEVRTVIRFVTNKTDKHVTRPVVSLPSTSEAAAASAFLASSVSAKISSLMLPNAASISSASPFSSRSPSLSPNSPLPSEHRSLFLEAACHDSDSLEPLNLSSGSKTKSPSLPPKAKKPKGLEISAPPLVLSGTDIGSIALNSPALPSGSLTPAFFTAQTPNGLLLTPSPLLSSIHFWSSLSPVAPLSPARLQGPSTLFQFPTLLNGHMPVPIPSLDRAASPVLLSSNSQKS
How it was run: as §1

FEV = biological target: T7, FEV (Homo sapiens, UniProt Q99581 1-238); settings: protein: recombinant; tags: N-terminal GST; dsDNA, one strand shown
T7 sequence: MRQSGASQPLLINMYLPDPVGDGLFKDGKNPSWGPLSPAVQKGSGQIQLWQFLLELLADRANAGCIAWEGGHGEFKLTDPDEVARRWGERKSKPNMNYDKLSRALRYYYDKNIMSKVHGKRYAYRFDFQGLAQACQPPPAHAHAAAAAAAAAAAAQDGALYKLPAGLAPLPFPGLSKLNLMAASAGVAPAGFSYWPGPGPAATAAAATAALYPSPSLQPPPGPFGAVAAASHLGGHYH
How it was run: as §1

ETV5 = ETV5 (Homo sapiens, UniProt P41161 1-510); settings: protein: recombinant; tags: N-terminal GST; dsDNA, one strand shown
ETV5, sequence (P41161 whole entry): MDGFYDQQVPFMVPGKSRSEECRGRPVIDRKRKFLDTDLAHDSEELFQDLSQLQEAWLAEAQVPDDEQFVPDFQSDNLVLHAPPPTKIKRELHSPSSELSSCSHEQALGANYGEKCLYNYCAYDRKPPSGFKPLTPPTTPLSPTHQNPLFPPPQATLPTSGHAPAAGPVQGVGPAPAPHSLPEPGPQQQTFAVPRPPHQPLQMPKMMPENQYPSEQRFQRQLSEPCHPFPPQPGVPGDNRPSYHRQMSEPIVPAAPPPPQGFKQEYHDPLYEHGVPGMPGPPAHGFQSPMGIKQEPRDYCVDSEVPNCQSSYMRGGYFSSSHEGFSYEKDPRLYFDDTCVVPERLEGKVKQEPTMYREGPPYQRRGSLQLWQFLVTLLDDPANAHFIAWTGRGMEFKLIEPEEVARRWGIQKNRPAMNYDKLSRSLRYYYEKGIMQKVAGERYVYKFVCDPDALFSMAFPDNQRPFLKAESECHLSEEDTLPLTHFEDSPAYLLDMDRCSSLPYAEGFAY
How it was run: as §1

HSF1 = HSF1 (Homo sapiens, UniProt Q00613 1-529); settings: protein: recombinant; tags: N-terminal GST; chain copies: 3; dsDNA, one strand shown
HSF1, sequence (Q00613 whole entry): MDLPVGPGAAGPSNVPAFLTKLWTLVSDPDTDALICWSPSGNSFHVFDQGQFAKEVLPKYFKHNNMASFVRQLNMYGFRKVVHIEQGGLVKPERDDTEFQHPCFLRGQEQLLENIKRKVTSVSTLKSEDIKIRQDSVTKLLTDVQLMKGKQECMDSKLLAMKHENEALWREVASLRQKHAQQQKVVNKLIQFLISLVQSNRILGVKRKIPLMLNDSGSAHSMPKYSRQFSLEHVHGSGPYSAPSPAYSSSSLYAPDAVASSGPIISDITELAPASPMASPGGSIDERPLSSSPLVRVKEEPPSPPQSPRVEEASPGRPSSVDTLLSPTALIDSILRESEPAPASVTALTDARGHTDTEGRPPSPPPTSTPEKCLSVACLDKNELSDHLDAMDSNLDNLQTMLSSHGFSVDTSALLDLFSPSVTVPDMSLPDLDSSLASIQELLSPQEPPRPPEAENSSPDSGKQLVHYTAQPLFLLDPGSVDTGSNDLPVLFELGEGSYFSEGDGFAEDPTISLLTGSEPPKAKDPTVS
How it was run: as §1

SPIC = biological target: T8, SPIC (Homo sapiens, UniProt Q8N5J4 1-248); settings: protein: recombinant; tags: N-terminal GST; dsDNA, one strand shown
T8 sequence: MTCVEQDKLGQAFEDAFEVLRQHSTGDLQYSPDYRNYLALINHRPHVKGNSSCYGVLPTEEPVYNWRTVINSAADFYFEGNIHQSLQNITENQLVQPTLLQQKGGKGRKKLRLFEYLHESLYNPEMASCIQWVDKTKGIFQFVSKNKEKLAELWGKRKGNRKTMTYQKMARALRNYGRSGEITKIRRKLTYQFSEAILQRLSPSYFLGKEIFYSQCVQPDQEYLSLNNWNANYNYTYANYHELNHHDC
How it was run: as §1

ELF4 = ELF4 (Homo sapiens, UniProt Q99607 1-663); settings: protein: recombinant; tags: N-terminal GST; dsDNA, one strand shown
ELF4, sequence (Q99607 whole entry): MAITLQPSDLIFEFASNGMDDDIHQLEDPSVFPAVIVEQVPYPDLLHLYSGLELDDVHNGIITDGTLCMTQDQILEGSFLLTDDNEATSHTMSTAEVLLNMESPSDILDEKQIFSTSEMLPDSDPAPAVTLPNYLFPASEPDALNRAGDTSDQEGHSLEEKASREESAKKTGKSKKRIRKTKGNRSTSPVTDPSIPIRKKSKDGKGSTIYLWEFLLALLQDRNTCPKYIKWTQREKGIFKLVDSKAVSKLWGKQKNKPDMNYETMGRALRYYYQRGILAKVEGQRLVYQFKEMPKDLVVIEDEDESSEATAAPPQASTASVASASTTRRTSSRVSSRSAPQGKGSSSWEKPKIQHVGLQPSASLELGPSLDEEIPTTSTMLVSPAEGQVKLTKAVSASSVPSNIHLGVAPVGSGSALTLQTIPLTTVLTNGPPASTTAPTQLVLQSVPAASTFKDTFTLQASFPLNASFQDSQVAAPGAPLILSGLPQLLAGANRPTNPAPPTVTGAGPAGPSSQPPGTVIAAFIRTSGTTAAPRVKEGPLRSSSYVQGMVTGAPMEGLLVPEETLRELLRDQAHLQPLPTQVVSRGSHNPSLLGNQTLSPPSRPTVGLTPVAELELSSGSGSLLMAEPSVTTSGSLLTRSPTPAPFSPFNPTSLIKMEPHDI
How it was run: as §1

ELK4 = biological target: T9, ELK4 (Homo sapiens, UniProt P28324-2 1-405); settings: protein: recombinant; tags: N-terminal GST; dsDNA, one strand shown
T9 sequence: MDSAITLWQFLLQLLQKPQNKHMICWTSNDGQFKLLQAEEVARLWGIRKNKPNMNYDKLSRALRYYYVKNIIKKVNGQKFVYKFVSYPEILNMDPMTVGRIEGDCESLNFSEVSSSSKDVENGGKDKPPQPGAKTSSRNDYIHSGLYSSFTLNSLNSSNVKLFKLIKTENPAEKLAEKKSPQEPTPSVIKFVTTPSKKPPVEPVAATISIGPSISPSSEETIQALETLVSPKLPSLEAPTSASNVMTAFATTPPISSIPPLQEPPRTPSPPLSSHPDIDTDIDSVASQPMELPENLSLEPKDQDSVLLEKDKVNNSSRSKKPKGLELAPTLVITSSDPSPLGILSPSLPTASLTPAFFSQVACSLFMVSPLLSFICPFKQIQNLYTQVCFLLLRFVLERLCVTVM
How it was run: as §1

ETV2 = biological target: T10, ETV2 (Homo sapiens, UniProt O00321 1-342); settings: protein: recombinant; tags: N-terminal GST; dsDNA, one strand shown
T10 sequence: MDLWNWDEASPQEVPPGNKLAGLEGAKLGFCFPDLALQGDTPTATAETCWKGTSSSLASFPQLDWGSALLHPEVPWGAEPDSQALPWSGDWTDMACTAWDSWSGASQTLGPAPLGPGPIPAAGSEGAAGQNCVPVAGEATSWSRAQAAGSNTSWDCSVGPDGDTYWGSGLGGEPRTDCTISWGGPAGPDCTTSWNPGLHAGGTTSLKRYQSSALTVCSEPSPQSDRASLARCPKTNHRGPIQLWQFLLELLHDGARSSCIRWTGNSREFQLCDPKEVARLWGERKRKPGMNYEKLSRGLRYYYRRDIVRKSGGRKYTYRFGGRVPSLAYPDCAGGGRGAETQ
How it was run: as §1

ELF3 = biological target: T11, ELF3 (Homo sapiens, UniProt P78545 1-371); settings: protein: recombinant; tags: N-terminal GST; dsDNA, one strand shown
T11 sequence: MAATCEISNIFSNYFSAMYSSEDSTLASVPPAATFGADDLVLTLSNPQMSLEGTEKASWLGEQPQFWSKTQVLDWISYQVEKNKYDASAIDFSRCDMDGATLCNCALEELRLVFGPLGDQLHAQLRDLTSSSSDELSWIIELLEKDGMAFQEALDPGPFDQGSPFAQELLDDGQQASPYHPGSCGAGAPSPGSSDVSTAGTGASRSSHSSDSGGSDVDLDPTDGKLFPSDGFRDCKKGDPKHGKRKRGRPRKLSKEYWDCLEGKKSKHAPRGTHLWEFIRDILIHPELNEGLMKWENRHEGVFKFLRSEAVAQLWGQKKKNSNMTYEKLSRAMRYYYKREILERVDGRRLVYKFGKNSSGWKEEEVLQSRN
How it was run: as §1

CRX = CRX (Homo sapiens, UniProt O43186 1-299); settings: protein: recombinant; tags: N-terminal GST; dsDNA, one strand shown
CRX, sequence (O43186 whole entry): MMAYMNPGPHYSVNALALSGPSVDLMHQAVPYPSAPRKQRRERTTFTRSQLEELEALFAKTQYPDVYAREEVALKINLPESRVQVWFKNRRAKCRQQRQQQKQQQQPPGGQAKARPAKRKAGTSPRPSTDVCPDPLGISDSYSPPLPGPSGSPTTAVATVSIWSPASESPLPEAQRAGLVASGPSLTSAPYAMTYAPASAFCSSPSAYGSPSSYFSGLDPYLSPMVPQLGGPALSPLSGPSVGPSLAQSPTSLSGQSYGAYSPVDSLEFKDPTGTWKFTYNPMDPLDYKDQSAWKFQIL
How it was run: as §1

ETV1 = ETV1 (Homo sapiens, UniProt P50549 1-477); settings: protein: recombinant; tags: N-terminal GST; dsDNA, one strand shown
ETV1, sequence (P50549 whole entry): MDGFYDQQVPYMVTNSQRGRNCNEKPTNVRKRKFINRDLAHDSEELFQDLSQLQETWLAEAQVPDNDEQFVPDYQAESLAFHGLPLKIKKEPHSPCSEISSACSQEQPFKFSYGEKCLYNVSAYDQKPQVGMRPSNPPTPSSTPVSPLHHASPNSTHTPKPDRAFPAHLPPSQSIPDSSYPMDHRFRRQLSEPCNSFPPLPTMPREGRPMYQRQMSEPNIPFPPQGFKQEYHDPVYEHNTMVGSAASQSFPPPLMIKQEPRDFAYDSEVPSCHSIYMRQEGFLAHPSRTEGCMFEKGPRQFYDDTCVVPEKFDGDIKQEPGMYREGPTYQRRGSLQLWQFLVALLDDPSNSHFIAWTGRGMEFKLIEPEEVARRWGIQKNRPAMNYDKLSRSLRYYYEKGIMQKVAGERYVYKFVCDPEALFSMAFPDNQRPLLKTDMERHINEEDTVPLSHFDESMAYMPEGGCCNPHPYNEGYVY
How it was run: as §1

## TTCGAA
FLI1
  binding signal: 1.14 fold enrichment (6-mer frequency, TF over GST control)
ELK1
  binding signal: 1.2 fold enrichment (6-mer frequency, TF over GST control)
GABPA
  binding signal: 1.19 fold enrichment (6-mer frequency, TF over GST control)
ERG
  binding signal: 1.19 fold enrichment (6-mer frequency, TF over GST control)
ELF1
  binding signal: 1.28 fold enrichment (6-mer frequency, TF over GST control)
EHF
  binding signal: 1.12 fold enrichment (6-mer frequency, TF over GST control)
SPI1
  binding signal: 1.14 fold enrichment (6-mer frequency, TF over GST control)
SPIB
  binding signal: 1.12 fold enrichment (6-mer frequency, TF over GST control)
ELK3
  binding signal: 1.33 fold enrichment (6-mer frequency, TF over GST control)
FEV
  binding signal: 1.13 fold enrichment (6-mer frequency, TF over GST control)
ETV5
  binding signal: 1.18 fold enrichment (6-mer frequency, TF over GST control)
HSF1
  binding signal: 1.93 fold enrichment (6-mer frequency, TF over GST control)
SPIC
  binding signal: 1.18 fold enrichment (6-mer frequency, TF over GST control)
ELF4
  binding signal: 1.26 fold enrichment (6-mer frequency, TF over GST control)
ELK4
  binding signal: 1.2 fold enrichment (6-mer frequency, TF over GST control)
ETV2
  binding signal: 1.16 fold enrichment (6-mer frequency, TF over GST control)
ELF3
  binding signal: 1.24 fold enrichment (6-mer frequency, TF over GST control)
CRX
  binding signal: 1.3 fold enrichment (6-mer frequency, TF over GST control)
ETV1
  binding signal: 1.1 fold enrichment (6-mer frequency, TF over GST control)
